# Test results as given in the supplement of paper PMC6555819.
# How the values were obtained:
# Assay in all cases: PBM binding z-score (relative to random genomic background probes); higher = stronger binding; sequences stand for … in GC…GCGATTGACAGCGTAGAATGAAGG
# [1] = test system: RARb homodimer (NR concentration 270 nM)
# Method in brief: (§1)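 Binding z-scores were set against random background probes. The data came from custom Agilent 4×180K protein-binding microarrays carrying double-stranded probes with 34-nt variable regions, incubated 1 h with ligand-free nuclear receptor dimers. Partner-specific antibodies detected binding, and scanned fluorescence was regression-normalized.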
# [2] = test system: RARg:RXRa (NR concentration 270 nM, RXRa partner concentration 90 nM)
# Method in brief: as §1
# [3] = test system: RARg homodimer (NR concentration 270 nM)
# Method in brief: as §1
# [4] = test system: RXRa DBDmut IVT, anti-RXR (DBD mutation: RXRa K156A/R161A, NR concentration 90 nM)
# Method in brief: as §1
# [5] = test system: RXRa homodimer (NR concentration 180 nM)
# Method in brief: as §1
# [6] = test system: THRa:RXRa (NR concentration 90 nM, RXRa partner concentration 90 nM)
# Method in brief: as §1
# [7] = test system: THRa homodimer (NR concentration 90 nM)
# Method in brief: as §1
# [8] = test system: VDR:RXRa (NR concentration 270 nM, RXRa partner concentration 90 nM)
# Method in brief: as §1
# [9] = test system: VDR homodimer (NR concentration 270 nM)
# Method in brief: as §1
Sequence,PBM binding z-score [1],PBM binding z-score [2],PBM binding z-score [3],PBM binding z-score [4],PBM binding z-score [5],PBM binding z-score [6],PBM binding z-score [7],PBM binding z-score [8],PBM binding z-score [9]
CCTTACGGGTCACTGACAGGTTACAGCATTTGGA,3.43,6.18,4.87,1.94,5.36,3.08,0.386,3.76,1.01
AGAATGAGGTTATACGTAGATCAGGGAGGAAAGT,0.93,1.79,1.27,1.87,2.27,2.24,0.817,1.33,1.09
TAGCCTAGGTGATTCAGGGGCCAGTATAGAAAGC,0.919,0.914,0.0636,-0.561,-0.089,0.651,-0.0483,-0.381,-0.15
GGAACGAGGGCAAGTTGGTAGCAGAGTTTGATGG,1.6,1.27,2.08,2.05,0.826,1.41,0.26,1.03,1.91
GCTGCTAGGTCAACTGATGGTCAGCTCAAGCTCG,3.67,5.5,5.38,1.62,2.96,3.09,1.25,1.59,0.00206
TTGCCTAGGTCATTCAGGGGCCAGTATAGAAAGC,3.3,6.09,4.46,2.14,2.76,3.48,0.747,3.15,1.75
TCTTGTTGATCAAGCAGGTTAAGAAAGCCTGAGT,0.418,-0.0831,-0.348,0.561,0.248,0.444,-0.1,0.244,0.0832
TAGCCTAGGTCCTGGGCCAGTATACCACGCGAAC,-0.386,-0.497,-0.364,-1.66,-0.311,-0.414,-0.714,-0.679,-0.78
ATCTCTAGTTAACCAAGTTCAGTGAATGCCGAAC,1.4,0.578,0.612,0.814,0.549,1.19,0.332,2.46,3.16
CTTTACGGGTCACTCCAGGTTATAGCATCGGAGT,3.36,4.62,4.65,2.29,4.54,5.08,0.775,4.46,1.88
ATCTCTAGATAAAGTTCAGTGAAAGATCGATAGA,1.84,1.4,2.06,0.839,0.79,0.243,-0.14,1.03,1.66
CGAACTAGGTCATTGACAGGACATTGAATAGTAA,2.8,4.62,4.56,2.52,2.75,2.9,0.971,3.1,1.62
CGTCCAGGGTCATAGGAGGTCAGTGAAGACAGAT,4.98,6.27,6.23,3.62,6.72,5.12,2.18,6.65,4.31
CCTCGGAGGACAACAGGAGGTCAGAGCGGCCAGA,3.6,3.74,3.91,0.253,2.11,2.87,1.31,2.92,1.51
AATACAGGGTCACTAGGGCAGAGTAGGTACGAAT,3.68,5.3,5.01,2.74,5.8,3.45,1.6,4.5,2.98
GTACCAAGGTGAATAGGTCGTTCATGAGTAGGCG,1.96,2.67,1.47,0.154,1.99,1.78,0.565,1.06,0.67
TCTATTAGTTGAAGGGCAATCGACGAGTCCGTTT,0.87,0.355,0.467,1.61,0.559,0.0989,-0.0938,1.02,1.42
AGAAGGAGGGCAATGAGTTGATAGCACGGGTGGC,1.51,0.896,1.46,0.955,0.646,0.385,0.339,4.93,2.51
GCAGACAGGTGAAACGCAGGTAACCCAGGGTGGC,0.0682,1.01,0.468,-1.51,0.96,1.52,-0.636,-0.517,-1.22
ATCTCTAGGTAACGATAGTTCAGTGAATGCAAAT,0.983,0.601,0.702,-0.137,0.128,0.928,0.354,0.643,0.517
GTACCAAGTTGAATAGGTCGTTGATGAGTAGGCG,0.758,0.982,0.525,0.103,0.719,0.151,-0.492,0.387,0.477
CGTCCACGGTCAATGCTAGGTCAGTGAAAGCATT,3.02,3.59,3.1,0.356,0.354,2.12,0.347,0.36,-0.19
GCAGACAGGTGAAACGCAGGTACCTCAGGGTGGC,-0.353,0.0657,0.145,-0.949,0.343,0.295,-0.722,-0.756,-0.935
TAGCCTAGGTCACTCAGGGGCCAGTATAGAAAGC,3.61,5.91,5.25,0.581,2.94,3.17,0.528,2.42,0.664
GCTGCTAGGTCAGGTTCGTCAGCTAACGGGTACG,2.25,2.25,3.35,1.63,1.24,1.94,0.323,1.44,2.58
TCTCGGACGACACGAAAGGTCAGAGCTCGACATC,4.33,4.43,4.55,0.759,4.8,2.77,0.521,2.96,0.805

Sequence,PBM binding z-score [1],PBM binding z-score [2],PBM binding z-score [3],PBM binding z-score [4],PBM binding z-score [5],PBM binding z-score [6],PBM binding z-score [7],PBM binding z-score [8],PBM binding z-score [9]
CCGACTGGCGCATAAGGTTACCATAAGCCAGCCC,0.729,0.235,0.126,-0.135,0.736,2.26,1.56,-0.0103,0.005
GCAGACAGGTCAAACGCAGGTAACTCAGGGTGGC,2.7,5.58,4.53,2.16,4.65,3.23,-0.195,3,0.795
AGTCAAAGATCAGGACGAGGTAACGTAAAGCACG,-0.273,0.544,0.425,-0.798,0.431,2.27,1.16,-0.216,-0.321
ATCTCTAGGTAAAGATAGTTCCGTGAATGCAAAT,-0.314,-0.154,0.427,-0.0164,0.0158,0.316,0.233,-0.0941,0.309
AGAATGAGGTTAAGGTCAGGGAAACAGAATACAT,4.1,4.97,4.67,1.43,4.93,4.39,4.62,3.82,2.36
CCTAGCAGGCCAATCTGGCTCACTCAAGGCTTGA,-0.747,-0.58,-0.5,-0.298,-0.743,-0.627,-0.709,-0.563,-1.02
GATACTGGGTCAAGGCCAGAGTACGCGTATTGAT,2.91,3.4,3.58,-0.138,2.62,2.09,0.289,1.46,0.679
CCGACTGGGGCAAAGGTTACCCTACTCAGTACGA,1.96,3.01,1.49,-0.029,3.13,1.72,0.249,1.23,0.136
CCTTACGGGTCACTGCAGGTTATAGCATCGGAGT,3.23,4.87,4.67,1.59,5.03,4.41,0.184,4.19,1.17
CAAACTAGGTCAAAGTTCAAAGTCGAGCCAACCA,4.52,7.71,6.23,3.95,8.77,4.23,1.21,6.12,4.43
ATCTCTAGGTAACCAAATTCAGTGAATGCCGAAC,0.339,0.22,0.428,0.324,0.301,0.659,0.778,0.296,0.572
TCTCGGAGGACAAGAAGGTCAGAGCTTTCCAGAG,3.34,2.76,3.26,0.905,1.69,2.09,0.236,1.8,0.789
AATACAGGGTCATCGTAGGCCCGAGTACGCACAG,3.43,5.52,5.24,3.34,6.9,3.72,1.41,4.95,3.29
CTACCAAGGTGAACAAGGTAGTTGATTACTATTC,0.762,0.87,0.957,0.172,0.815,1.75,0.665,1.45,-0.336
ATCGCTAGGTAAAGTTCAGTGAAAGATCGATAGA,2.03,1.75,1.86,0.79,1.03,0.617,-0.888,0.735,1.49
GCTAGTTGGTCAGTAGAAGGTCACACACCGGTCG,4.34,4.23,3.7,0.334,3.35,2.75,1.59,2.65,1.32
CATACAGGGTGAGCTAGGCCAGAGTAGGGACGGC,0.342,0.54,0.662,-1.01,0.302,0.989,0.182,-0.189,-0.497
TTACCAAGGTGAAAGGTCCTTGATGCACGCCTTG,1.22,1.67,0.796,-0.243,2.47,2.28,0.542,0.75,-0.756
TTATATAGGTAATACAGGTGAAAGTCGGCATCTA,0.731,0.618,0.933,0.117,1.11,1.06,0.46,0.727,0.401
GTTATTAGTTGAAAGGGCAACCGAATGATTCTCG,2.41,1.75,1.95,1.16,1.64,1.18,0.669,1.24,1.55
CAGCCTAGGTCAGGGCCAGGATAGGAGGAACGTT,2.32,3.04,3.91,-0.715,1.53,2.31,0.538,0.0936,-0.171
CCGCCTAGGTCAGGGCCAGTATAGGAGGAACGTT,2.62,2.86,3.33,-0.193,1.74,2.2,0.59,0.294,-0.22
AGAATGAGGTTATACGTAGATCAGGGCAGAAAGT,1.33,1.72,1.08,1.89,2.36,2.43,1.05,1.67,1.47
ATACCAAGATGATCGTGAGGTCGTTGATACTAAC,1.17,0.596,0.434,0.473,0.929,2.39,1.81,1.78,2.77
CCTAGCAGGCCAATCTGGGCCACTCAAGGCTTGA,-0.384,-0.481,-0.168,-0.177,-0.923,1.24,-0.893,-0.783,-1.12
AGATTGAGGTTATTAAGATCAGGGAATTGCGGTC,1.06,1.07,0.837,1.55,1.44,2.37,0.869,2.28,1.49
